# Assay outcomes deposited in PubChem by National Center for Advancing Translational Sciences (NCATS).
# HPGD block = inhibitors of human 15-hydroxyprostaglandin dehydrogenase (HPGD) | P15428 | purified HPGD, NADH fluorescence kinetic, PGE2 substrate | Potency, µM, without a hit: at the highest dose activity change, negative = inhibition, usual class: inhibitors | actives 4.3% (n = 150,000) | AID 894; also: potency is read from the fitted curve at half-maximal effect
#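 20 nM HPGD preincubated 15 min at room temperature with compound in 50 mM Tris-HCl pH 8, 0.01% Tween 20. Started with 1 mM NAD+ and 30 uM prostaglandin E2; NADH fluorescence (360/450 nm) read 5 times over 30-s intervals, last minus first.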
# PNC inhibitor = perinucleolar compartment assembly inhibition; AID 2417; actives 3.1% (n = 140,000); activity change (PNC), negative = inhibition, % at 10 µM; PC3M PTB-GFP, PNC prevalence imaging, 16 h; hits give low values;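 active = readout at or below -70, meaning at least 70% loss of cells showing the perinucleolar compartment, a nuclear body marking cancer cells; inconclusive = readout between -30 and a set limit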;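 also: plate controls were DMSO wells for no effect and camptothecin positive control wells for full effect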
#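 Read-out is percentage of cells bearing a perinucleolar compartment, from automated 20x imaging of fixed, Hoechst-stained PC3M PTB-GFP cells. Cells were seeded 4 h, then exposed 16 h to compound (23 nl of library stock) in duplicate plates.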
# ALDH1A1 inh = blocks purified human ALDH1A1 activity. P00352. Purified ALDH1A1, NADH fluorescence, propionaldehyde substrate. Potency, µM (highest dose often 75.3 µM), for the others: at the top dose activity, negative = inhibition, actives largely listed as inhibitors. actives 7.3% (n = 220,000);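 also: potency is read from the fitted curve at half-maximal effect; plate controls were no enzyme wells and a reference inhibitor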
# Target sequence (P00352 whole entry, looked up): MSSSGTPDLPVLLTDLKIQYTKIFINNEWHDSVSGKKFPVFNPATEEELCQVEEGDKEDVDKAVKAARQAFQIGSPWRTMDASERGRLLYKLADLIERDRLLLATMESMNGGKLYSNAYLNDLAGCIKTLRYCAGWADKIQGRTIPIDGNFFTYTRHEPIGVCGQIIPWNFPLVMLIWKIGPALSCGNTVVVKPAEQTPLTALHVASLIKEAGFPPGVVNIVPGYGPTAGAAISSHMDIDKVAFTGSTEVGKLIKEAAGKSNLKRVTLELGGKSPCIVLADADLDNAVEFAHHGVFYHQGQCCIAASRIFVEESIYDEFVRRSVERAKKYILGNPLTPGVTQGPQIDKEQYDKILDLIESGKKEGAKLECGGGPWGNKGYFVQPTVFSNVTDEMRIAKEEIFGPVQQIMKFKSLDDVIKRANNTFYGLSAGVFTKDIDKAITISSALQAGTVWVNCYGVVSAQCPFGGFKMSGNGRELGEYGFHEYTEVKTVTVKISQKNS
# Numbers without * were called inactive; ? = inconclusive; / = not tested or not shown; [ ] = another dose, or the depositor's remark. Compounds with a hit are over-represented: about 11% of the library has one in this group of screens. Unless noted, calls follow the shape of the dose curve; as a rule, active = well fitted inhibition curve with a large enough effect (not every such curve was filed as active); inconclusive = small, poorly fitted or top-dose-only effect, or another doubt; inactive = no such curve, though single readings can be large or run the other way. Unless noted, % is scaled to controls: 0 for no effect and ±100 for the full control effect.
SMILES,HPGD block,PNC inhibitor,ALDH1A1 inh
CN(C)c1ccc(C(=S)N2CCN(c3ccc([N+](=O)[O-])cc3)CC2)cc1,/,/,1µM*
COc1ccc(N(C(=O)CNC(=O)c2ccco2)C(C(=O)NC2CCCCC2)c2ccco2)cc1 (stereo unspecified),-5%,-127*,0%
O=C(O/N=C\c1ccc(N2CCOCC2)c([N+](=O)[O-])c1)c1ccc(F)cc1,-5%,-1,?
CCN1C(=O)/C(=C/C=C2\C=CN(CC)c3ccccc32)SC1=S,-14%,-4,?
CCOC(=O)c1cnc(-n2nc(C)cc2C)nc1NC,?,2,?
COC(=O)Cc1c(C(=O)OC)nnn1-c1cccc(C(F)(F)F)c1,/,/,9%
Cc1ccc(NC(=O)C(C)c2ccc([N+](=O)[O-])cc2)cc1Cl (stereo unspecified),-6%,36,-7%
Cc1ccc2cc(CCNC(=O)CC(C)C)c(=O)[nH]c2c1,?,28,-5%
Cc1ccc(S(=O)(=O)N2CCCCC2)cc1NC(=O)CSc1nnc(N)s1,/,/,-7%
Cc1ccc(NC(=O)CN2CCCN(S(=O)(=O)c3ccc(Br)s3)CC2)cc1,-12%,29,20µM*
CCn1c(O)c(C=Nc2ccccc2)oc1=S,16µM*,-94*,20µM*
CN(C)S(=O)(=O)c1ccc(C(=O)NC2CCCc3ccccc32)cc1 (stereo unspecified),/,/,20µM*
Cc1ccc(C(=O)N(C)c2nnc(-c3ccncc3)s2)cc1,/,/,-3%
Cc1nc(NC(=O)CN2CCOCC2)sc1-c1ccccc1,-5%,?,?
COc1ccccc1N=CC=C1OC(C)(C)C(C)(C)O1,/,/,2%
Cc1cccc(CN2CCN(C(=O)CCc3nnc(C4CCCCC4)o3)CC2)c1,/,/,7%
O=C(Nc1cccc(C(F)(F)F)c1)c1cc(-c2ccc(F)cc2)on1,0%,26,-1%
Cc1ccc(NC(=O)COC(=O)c2ccc(OCc3c(C)noc3C)cc2)cc1S(=O)(=O)N1CCOCC1,-4%,?,1%
Cc1ccc(-c2nnc(SCC(=O)N/N=C/c3ccc(C)s3)n2-c2ccccc2)cc1,-7%,-15,5%
Cc1nc2cnc(Nc3ccccc3)nc2n(CCc2ccccc2)c1=O,/,/,1%
COc1ccc(Cl)cc1C(=O)CSc1nc(N)cc(N)n1,-6%,7,8%
Cc1ccc([N+](=O)[O-])cc1NC(=S)NC(=O)C(C)(C)C,7.1µM*,2,4.5µM*
CCN(CC)S(=O)(=O)c1ccc(N2CCOCC2)c(NC(=O)CNCCc2ccccc2)c1,/,/,11µM*
Cn1cccc1CC(=O)N/N=C\c1c2ccccc2cc2ccccc12,-10%,-11,-2%
O=C(O)CCC(=O)N1CCN(c2ncccc2C(F)(F)F)CC1,/,/,8%
SMILES,HPGD block,PNC inhibitor,ALDH1A1 inh
CN(C)C(=O)N1CCN(C(=O)N2CCOCC2)CC1,-6%,-100*,-3%
Cc1cc(C(=O)O)ccc1-n1c(C)cc(C=C2C(=O)c3ccccc3C2=O)c1C,/,/,10µM*
O=C(Nc1ccc(F)cc1)C(c1ccccc1)N1CCN(S(=O)(=O)c2ccc3ccccc3c2)CC1 (stereo unspecified),-15%,49,?
O=C(NCCCN1CCOCC1)c1ccccc1NS(=O)(=O)c1cc([N+](=O)[O-])ccc1Cl,/,22,12%
CCN1C(=O)c2cccc3c(NC(=O)c4ccc(S(=O)(=O)N(C)C)cc4)ccc1c23,-11%,-16,2.8µM*
CCCCC(=O)Nc1ccc(C(=O)NN2C(=O)c3ccccc3C2=O)cc1,-7%,2,10%
CCOc1cccc2cc(C(=O)N3CCN(C/C=C/c4ccccc4)CC3)c(=O)oc12,-21%,67,14µM*
N=c1ccn2c(n1)O[C@H]1[C@@H](OP(=O)(O)O)[C@H](CO)O[C@H]12,1%,/,12%[13.5 µM]
CC(C)(C)CC(=O)NC(=S)Nc1ccccc1C(F)(F)F,25µM*,49,-7%
O=C(Cn1cnc2c(nnn2Cc2ccc(Cl)cc2)c1=O)OCc1ccccc1,13µM*,27,13µM*
O=C(COC(=O)c1ccc(CNS(=O)(=O)c2ccc(F)c(Cl)c2)cc1)NCC1CCCCC1,-10%,54,9%
Cc1onc(-c2ccccc2Cl)c1C(N)=O,-1%,-29,4%
COc1ccc(Cn2c(O)cc(=O)[nH]c2=O)cc1,-27%,31,?
COc1ccccc1OCCn1cc(/C=C(\C#N)C(=O)NCc2cccs2)c2ccccc21,-24%,55,?
O=C(C1CCCO1)N1CCN(C(=S)Nc2ccc(Cl)cc2)CC1 (stereo unspecified),-14%,-17,?
COc1ccc(NC(C)=O)cc1NC(=O)CSc1nnc(-c2cccnc2)n1C,-2%,17,10%
O=C(NC(=S)Nc1cc(C(F)(F)F)ccc1N1CCOCC1)c1sc2ccccc2c1Cl,-13%,18,7.9µM*
O=C(CCCn1c(=S)[nH]c2ccccc2c1=O)NCCSCc1ccccc1,/,/,5%
CC1CCN(C(=O)C2CCN(S(=O)(=O)c3cccc4nonc34)CC2)CC1,16µM*,40,?
CCCc1cc(=O)oc2cc(C)cc(OCC(=O)O)c12,?,-4,?
Clc1ccc(-n2nnnc2-c2ccccc2)cc1,-8%,?,-2%
CCN1CCN(CCCN(Cc2ccco2)C(=S)Nc2ccc(Cl)c(C)c2)CC1,/,/,-4%
CS(=O)(=O)N(CC(=O)NC1CC1)C1CCCCC1,-7%,-26,4%
CN(C)c1cc2c(c(N(C)C)c1)C(=O)c1ccccc1C2=O,-17%,-19,0.71µM*
COc1ccccc1OCc1ccc(C(=O)NC(C)(C)C)o1,-11%,-18,?
SMILES,HPGD block,PNC inhibitor,ALDH1A1 inh
CC(=O)CCn1cnc([N+](=O)[O-])n1,/,/,-3%
CCOn1c(=O)c(-c2ccc(OC)cc2)[n+]([O-])c2ccccc21,-8%,9,7%
Cc1cc(S(=O)(=O)NC2CCCCC2)ccc1-n1cnnn1,/,/,-8%
COc1ccccc1NC(=S)NC(=O)CC(C)C,-28%,96,-11%
CN(CC(=O)Nc1ccc([N+](=O)[O-])cc1Br)Cc1c(F)cccc1Cl,/,/,10µM*
Cc1c(-n2c(SCC(=O)N(C)C3CCS(=O)(=O)C3)nc3ccccc3c2=O)c(=O)n(-c2ccccc2)n1C (stereo unspecified),/,/,25µM*
CN1CCc2c(sc3nc(SCC(N)=O)n(-c4ccccc4)c(=O)c23)C1,?,8,?
Nc1nc(NCc2ccco2)nc(Nc2cccc(F)c2)c1[N+](=O)[O-],/,/,10%
Cc1c(C)c2cc(Cl)c(OCc3nn[nH]n3)cc2oc1=O,/,-122*,?
c1coc(-c2cc(C3CCNCC3)[nH]n2)c1,/,/,13%
